Here are results for one sequence from article PMC7862700, “An all-to-all approach to the identification of sequence-specific readers for epigenetic DNA modifications on cytosine”.

What all share (assay): DAPPL (digital affinity profiling via proximity ligation, sequencing); 10 mM Tris-HCl pH 7.5, 50 mM NaCl, 1 mM DTT, 4% glycerol, room temperature, 30 min; GST-TFs on glutathione beads, 16-mer random dsDNA library, 0.1% formaldehyde crosslink after washing; high values mean tight binding
Experiment [1] addresses T1, FEV (Homo sapiens, UniProt Q99581 1-238).
T1 sequence: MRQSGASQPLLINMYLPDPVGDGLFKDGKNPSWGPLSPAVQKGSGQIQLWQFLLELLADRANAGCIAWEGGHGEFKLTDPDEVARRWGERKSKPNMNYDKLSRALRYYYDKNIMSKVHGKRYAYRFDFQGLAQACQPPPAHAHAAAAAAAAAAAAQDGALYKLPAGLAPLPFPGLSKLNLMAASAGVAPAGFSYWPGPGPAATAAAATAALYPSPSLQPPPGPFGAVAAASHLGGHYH
As to conditions: protein: recombinant; tags: N-terminal GST; dsDNA, one strand shown. An outline of the steps: (§1)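 Human transcription factors were made in yeast as GST fusions, captured on glutathione beads and barcoded with DNA. With a tag-only sample included, the pool was incubated with 200 nmole of a random double-stranded 16-mer DNA library in Tris/NaCl/DTT/glycerol buffer at room temperature for 30 min, then crosslinked with 0.1% formaldehyde after washing, ligated by proximity, amplified and sequenced. For binding signal, each hexamer's read frequency for a factor is divided by its frequency for the tag-only sample.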

Experiment [2] addresses ETV5 (Homo sapiens, UniProt P41161 1-510). As to conditions: protein: recombinant; tags: N-terminal GST; dsDNA, one strand shown. An outline of the steps:
as §1

Experiment [3] has as its target HSF1 (Homo sapiens, UniProt Q00613 1-529). Conditions: protein: recombinant; tags: N-terminal GST; chain copies: 3; dsDNA, one strand shown. An outline of the steps: as §1
Experiment [4] deals with T2, SPIC (Homo sapiens, UniProt Q8N5J4 1-248).
T2 sequence: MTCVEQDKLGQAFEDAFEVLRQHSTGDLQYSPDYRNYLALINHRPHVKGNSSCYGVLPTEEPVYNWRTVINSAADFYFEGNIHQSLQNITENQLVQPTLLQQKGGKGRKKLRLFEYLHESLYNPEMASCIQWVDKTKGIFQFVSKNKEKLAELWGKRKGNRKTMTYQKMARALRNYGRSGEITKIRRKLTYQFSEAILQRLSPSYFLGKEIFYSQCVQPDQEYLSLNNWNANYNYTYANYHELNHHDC
Conditions: protein: recombinant; tags: N-terminal GST; dsDNA, one strand shown. In a few lines: as §1

The target in experiment [5] is ELF4 (Homo sapiens, UniProt Q99607 1-663). As to conditions: protein: recombinant; tags: N-terminal GST; dsDNA, one strand shown. An outline of the steps:
as §1

In experiment [6] the target is T3, ELK4 (Homo sapiens, UniProt P28324-2 1-405).
T3 sequence: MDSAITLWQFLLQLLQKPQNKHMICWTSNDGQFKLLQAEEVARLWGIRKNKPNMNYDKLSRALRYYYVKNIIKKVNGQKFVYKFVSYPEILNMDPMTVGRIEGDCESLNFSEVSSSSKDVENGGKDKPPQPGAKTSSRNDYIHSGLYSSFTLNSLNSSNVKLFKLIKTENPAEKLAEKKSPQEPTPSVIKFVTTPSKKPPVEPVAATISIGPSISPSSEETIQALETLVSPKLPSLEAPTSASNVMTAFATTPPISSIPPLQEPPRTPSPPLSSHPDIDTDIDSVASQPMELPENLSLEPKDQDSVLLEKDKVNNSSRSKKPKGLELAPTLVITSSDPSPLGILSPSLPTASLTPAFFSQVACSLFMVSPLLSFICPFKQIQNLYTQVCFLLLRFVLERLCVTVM
Conditions: protein: recombinant; tags: N-terminal GST; dsDNA, one strand shown. An outline of the steps: as §1

For experiment [7], the target named is T4, ETV2 (Homo sapiens, UniProt O00321 1-342).
T4 sequence: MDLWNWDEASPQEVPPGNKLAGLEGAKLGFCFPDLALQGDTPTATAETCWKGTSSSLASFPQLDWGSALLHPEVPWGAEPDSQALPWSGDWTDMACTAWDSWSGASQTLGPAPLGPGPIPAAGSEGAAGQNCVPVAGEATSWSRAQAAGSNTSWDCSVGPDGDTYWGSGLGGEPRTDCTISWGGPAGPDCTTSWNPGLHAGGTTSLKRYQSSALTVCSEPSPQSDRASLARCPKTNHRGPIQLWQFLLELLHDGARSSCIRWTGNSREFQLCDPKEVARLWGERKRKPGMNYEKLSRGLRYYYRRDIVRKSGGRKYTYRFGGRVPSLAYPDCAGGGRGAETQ
Conditions: protein: recombinant; tags: N-terminal GST; dsDNA, one strand shown. An outline of the steps: as §1

Experiment [8] deals with T5, ELF3 (Homo sapiens, UniProt P78545 1-371).
T5 sequence: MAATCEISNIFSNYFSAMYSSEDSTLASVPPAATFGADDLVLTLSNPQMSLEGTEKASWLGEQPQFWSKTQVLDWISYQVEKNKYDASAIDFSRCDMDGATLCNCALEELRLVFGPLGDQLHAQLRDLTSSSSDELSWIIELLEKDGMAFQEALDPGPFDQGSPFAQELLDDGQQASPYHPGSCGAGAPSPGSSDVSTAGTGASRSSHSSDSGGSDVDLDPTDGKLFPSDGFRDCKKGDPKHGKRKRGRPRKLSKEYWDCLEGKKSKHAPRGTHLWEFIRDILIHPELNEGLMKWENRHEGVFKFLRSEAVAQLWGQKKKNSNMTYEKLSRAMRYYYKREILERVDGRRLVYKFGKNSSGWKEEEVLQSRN
Conditions: protein: recombinant; tags: N-terminal GST; dsDNA, one strand shown. An outline of the steps:
as §1

For experiment [9], the target named is CRX (Homo sapiens, UniProt O43186 1-299). Conditions: protein: recombinant; tags: N-terminal GST; dsDNA, one strand shown. In a few lines:
as §1

Experiment [10] deals with ETV1 (Homo sapiens, UniProt P50549 1-477). As to conditions: protein: recombinant; tags: N-terminal GST; dsDNA, one strand shown. An outline of the steps: as §1
The target of experiment [11] is T6, ERF (Homo sapiens, UniProt P50548 1-548).
T6 sequence: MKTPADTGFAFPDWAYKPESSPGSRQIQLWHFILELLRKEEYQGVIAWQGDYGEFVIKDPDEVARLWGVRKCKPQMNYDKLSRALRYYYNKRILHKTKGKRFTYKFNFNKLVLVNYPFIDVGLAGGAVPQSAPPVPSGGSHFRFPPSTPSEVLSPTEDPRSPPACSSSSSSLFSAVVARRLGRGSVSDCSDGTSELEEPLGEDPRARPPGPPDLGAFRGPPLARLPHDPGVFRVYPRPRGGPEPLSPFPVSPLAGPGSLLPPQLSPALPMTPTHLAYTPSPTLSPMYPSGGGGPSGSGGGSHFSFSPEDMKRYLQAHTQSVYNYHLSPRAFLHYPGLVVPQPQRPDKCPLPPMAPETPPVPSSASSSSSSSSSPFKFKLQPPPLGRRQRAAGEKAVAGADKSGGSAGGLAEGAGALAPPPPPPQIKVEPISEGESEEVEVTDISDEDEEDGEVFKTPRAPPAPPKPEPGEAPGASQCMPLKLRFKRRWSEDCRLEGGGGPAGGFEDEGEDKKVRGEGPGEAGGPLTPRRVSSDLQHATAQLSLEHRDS
Conditions: protein: recombinant; tags: N-terminal GST; dsDNA, one strand shown. In a few lines:
as §1

The target of experiment [12] is T7, ETV3L (Homo sapiens, UniProt Q6ZN32 1-361).
T7 sequence: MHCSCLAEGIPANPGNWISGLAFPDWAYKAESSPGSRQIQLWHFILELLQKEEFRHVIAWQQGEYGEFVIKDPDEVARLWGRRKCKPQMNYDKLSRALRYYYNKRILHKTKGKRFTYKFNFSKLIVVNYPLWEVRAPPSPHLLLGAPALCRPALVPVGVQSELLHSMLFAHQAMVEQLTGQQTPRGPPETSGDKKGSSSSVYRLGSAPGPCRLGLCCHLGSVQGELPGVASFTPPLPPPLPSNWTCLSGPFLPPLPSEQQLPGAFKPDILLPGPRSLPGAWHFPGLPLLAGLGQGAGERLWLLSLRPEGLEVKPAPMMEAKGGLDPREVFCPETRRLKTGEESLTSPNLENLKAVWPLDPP
As to conditions: protein: recombinant; tags: N-terminal GST; dsDNA, one strand shown. In a few lines: as §1

Experiment [13] concerns the target T8, ETS2 (Homo sapiens, UniProt P15036 1-469).
T8 sequence: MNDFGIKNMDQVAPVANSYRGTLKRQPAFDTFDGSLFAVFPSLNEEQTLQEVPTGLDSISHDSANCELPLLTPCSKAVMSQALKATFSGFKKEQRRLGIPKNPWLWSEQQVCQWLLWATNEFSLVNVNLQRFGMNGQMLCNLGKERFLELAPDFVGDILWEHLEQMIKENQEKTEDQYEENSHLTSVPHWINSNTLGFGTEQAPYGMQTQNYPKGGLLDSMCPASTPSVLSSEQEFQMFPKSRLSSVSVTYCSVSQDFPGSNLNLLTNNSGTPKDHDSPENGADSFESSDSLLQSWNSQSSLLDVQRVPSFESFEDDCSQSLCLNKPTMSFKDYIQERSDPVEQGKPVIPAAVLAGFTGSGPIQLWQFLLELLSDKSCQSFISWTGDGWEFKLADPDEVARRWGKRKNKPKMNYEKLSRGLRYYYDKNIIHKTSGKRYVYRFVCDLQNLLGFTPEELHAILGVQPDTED
Conditions: protein: recombinant; tags: N-terminal GST; dsDNA, one strand shown. An outline of the steps: as §1

The target of experiment [14] is T9, SPDEF (Homo sapiens, UniProt O95238 1-335).
T9 sequence: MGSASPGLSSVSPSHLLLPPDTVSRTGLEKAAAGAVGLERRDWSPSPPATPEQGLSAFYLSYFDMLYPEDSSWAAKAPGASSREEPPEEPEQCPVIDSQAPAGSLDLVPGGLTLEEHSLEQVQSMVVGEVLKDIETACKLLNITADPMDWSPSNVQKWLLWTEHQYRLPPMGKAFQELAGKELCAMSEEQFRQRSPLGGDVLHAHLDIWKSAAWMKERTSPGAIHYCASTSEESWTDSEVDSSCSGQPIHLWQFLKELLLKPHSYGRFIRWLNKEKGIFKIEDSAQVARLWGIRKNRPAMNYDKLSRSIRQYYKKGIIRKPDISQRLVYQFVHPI
Conditions: protein: recombinant; tags: N-terminal GST; dsDNA, one strand shown. In a few lines: as §1

For experiment [15], the target named is T10, ETV7 (Homo sapiens, UniProt Q9Y603 1-341).
T10 sequence: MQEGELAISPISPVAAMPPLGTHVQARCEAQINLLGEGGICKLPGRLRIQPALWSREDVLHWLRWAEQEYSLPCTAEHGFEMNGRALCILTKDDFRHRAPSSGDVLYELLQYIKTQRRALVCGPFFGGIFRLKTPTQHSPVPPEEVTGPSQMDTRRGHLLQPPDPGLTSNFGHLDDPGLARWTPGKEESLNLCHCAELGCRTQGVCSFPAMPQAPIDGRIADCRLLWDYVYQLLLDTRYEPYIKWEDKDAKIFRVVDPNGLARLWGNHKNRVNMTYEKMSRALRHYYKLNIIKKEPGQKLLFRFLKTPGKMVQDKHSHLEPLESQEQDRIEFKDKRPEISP
As to conditions: protein: recombinant; tags: N-terminal GST; dsDNA, one strand shown. An outline of the steps: as §1

For experiment [16], the target named is T11, ELF5 (Homo sapiens, UniProt Q9UKW6-2 1-255).
T11 sequence: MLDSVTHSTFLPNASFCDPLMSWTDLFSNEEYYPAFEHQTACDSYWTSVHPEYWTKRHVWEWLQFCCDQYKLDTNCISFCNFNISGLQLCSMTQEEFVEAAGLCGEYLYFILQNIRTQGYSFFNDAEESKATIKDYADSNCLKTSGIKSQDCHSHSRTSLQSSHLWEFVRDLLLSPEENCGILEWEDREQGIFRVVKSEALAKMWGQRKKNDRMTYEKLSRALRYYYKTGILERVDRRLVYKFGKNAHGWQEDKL
As to conditions: protein: recombinant; tags: N-terminal GST; dsDNA, one strand shown. In a few lines:
as §1

Experiment [17] concerns the target T12, ETV3 (Homo sapiens, UniProt P41162-2 1-143).
T12 sequence: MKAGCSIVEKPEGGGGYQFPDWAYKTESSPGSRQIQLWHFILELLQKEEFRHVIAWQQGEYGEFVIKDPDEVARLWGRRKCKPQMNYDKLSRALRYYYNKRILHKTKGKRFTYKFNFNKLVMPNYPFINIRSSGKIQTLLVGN
Conditions: protein: recombinant; tags: N-terminal GST; dsDNA, one strand shown. In a few lines: as §1

Experiment [18] addresses ETV6 (Homo sapiens, UniProt P41212 1-452). As to conditions: protein: recombinant; tags: N-terminal GST; dsDNA, one strand shown. In a few lines: as §1

Chain of ELF4 (Q99607 whole entry): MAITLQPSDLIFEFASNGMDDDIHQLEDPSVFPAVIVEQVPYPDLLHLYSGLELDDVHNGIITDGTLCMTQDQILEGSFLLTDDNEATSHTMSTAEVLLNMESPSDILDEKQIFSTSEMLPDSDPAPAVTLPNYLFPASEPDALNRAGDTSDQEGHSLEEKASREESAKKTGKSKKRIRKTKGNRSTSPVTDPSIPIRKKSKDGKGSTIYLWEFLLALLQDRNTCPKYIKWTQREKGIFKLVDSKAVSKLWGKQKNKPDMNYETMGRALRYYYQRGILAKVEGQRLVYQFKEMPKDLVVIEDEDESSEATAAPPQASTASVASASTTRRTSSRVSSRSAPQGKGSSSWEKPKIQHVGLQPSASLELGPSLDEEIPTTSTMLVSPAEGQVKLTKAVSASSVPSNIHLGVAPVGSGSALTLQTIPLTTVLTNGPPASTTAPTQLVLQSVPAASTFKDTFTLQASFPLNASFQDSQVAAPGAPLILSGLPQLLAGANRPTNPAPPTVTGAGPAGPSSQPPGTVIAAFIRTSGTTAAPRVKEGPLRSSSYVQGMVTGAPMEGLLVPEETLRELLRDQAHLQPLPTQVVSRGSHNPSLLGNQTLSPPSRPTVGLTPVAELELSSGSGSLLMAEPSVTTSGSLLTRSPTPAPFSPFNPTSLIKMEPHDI
Chain of HSF1 (Q00613 whole entry): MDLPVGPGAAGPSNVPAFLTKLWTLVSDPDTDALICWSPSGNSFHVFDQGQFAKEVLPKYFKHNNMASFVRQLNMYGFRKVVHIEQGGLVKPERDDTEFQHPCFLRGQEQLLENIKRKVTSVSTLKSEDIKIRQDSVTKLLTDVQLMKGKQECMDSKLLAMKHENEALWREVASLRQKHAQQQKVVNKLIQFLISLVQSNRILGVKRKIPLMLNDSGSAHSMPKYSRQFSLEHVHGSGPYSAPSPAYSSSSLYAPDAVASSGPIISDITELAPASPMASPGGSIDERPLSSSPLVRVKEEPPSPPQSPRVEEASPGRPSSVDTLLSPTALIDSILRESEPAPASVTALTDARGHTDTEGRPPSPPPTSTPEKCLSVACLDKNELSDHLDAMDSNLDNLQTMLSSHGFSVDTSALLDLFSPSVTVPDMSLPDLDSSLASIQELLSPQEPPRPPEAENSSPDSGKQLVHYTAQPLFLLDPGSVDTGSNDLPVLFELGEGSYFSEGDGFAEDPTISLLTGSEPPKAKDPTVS
Chain of ETV5 (P41161 whole entry): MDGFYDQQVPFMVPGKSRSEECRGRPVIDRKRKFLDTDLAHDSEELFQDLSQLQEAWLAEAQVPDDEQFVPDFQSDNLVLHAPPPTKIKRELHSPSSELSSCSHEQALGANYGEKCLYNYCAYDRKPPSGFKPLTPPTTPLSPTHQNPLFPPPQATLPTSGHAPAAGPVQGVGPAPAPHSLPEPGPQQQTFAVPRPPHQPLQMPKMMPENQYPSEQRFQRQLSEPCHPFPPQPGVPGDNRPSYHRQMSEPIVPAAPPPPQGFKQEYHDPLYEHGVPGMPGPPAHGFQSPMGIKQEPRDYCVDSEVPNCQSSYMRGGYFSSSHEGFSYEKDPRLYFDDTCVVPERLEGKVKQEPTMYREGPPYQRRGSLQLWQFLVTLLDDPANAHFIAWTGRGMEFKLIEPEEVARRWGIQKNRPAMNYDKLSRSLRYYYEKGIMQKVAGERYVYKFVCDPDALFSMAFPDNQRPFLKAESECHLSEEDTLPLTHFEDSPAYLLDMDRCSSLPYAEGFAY
Chain of CRX (O43186 whole entry): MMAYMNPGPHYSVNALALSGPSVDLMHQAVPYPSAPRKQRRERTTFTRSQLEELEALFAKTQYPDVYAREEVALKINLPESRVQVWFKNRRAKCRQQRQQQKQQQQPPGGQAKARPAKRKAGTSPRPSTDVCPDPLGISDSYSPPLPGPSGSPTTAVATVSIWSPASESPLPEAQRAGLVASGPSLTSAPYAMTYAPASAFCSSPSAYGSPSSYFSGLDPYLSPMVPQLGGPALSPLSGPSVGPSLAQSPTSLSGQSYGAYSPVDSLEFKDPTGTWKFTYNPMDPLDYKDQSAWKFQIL
Chain of ETV1 (P50549 whole entry): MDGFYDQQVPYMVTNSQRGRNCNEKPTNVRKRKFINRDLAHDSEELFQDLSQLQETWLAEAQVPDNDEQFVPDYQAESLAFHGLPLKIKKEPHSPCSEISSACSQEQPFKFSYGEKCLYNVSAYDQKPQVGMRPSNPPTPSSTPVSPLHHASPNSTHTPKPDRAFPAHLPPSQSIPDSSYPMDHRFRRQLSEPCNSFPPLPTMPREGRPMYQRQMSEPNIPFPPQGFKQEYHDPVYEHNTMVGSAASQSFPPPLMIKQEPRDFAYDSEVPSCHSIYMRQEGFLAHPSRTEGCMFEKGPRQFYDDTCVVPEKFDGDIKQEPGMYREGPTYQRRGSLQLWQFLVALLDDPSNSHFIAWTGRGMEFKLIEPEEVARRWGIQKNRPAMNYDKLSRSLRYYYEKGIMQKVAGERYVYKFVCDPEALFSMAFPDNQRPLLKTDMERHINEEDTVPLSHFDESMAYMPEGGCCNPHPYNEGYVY
Chain of ETV6 (P41212 whole entry): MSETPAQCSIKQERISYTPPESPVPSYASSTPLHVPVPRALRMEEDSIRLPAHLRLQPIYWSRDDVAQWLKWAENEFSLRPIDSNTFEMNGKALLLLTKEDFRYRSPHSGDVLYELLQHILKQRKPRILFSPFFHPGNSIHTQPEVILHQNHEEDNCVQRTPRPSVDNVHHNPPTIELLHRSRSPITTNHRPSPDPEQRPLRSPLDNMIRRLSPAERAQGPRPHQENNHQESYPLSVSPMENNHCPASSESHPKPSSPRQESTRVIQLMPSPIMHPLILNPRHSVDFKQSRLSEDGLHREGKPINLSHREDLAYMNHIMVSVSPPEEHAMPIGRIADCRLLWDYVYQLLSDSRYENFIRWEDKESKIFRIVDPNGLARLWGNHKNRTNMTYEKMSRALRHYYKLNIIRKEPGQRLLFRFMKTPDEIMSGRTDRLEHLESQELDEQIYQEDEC

As to CGATCT, the binding signal in experiment [1] is 1.32 fold enrichment (6-mer frequency, TF over GST control); in experiment [2], 1.36 fold enrichment (6-mer frequency, TF over GST control); in experiment [3], 1.54 fold enrichment (6-mer frequency, TF over GST control); in experiment [4] it was 1.46 fold enrichment (6-mer frequency, TF over GST control); in experiment [5] it was 1.37 fold enrichment (6-mer frequency, TF over GST control); in [6], 1.38 fold enrichment (6-mer frequency, TF over GST control). The binding signal was 1.27 fold enrichment (6-mer frequency, TF over GST control) in experiment [7]; 1.41 fold enrichment (6-mer frequency, TF over GST control) in experiment [8]; 1.52 fold enrichment (6-mer frequency, TF over GST control) in [9]; 1.24 fold enrichment (6-mer frequency, TF over GST control) in experiment [10]; 1.17 fold enrichment (6-mer frequency, TF over GST control) in [11]; 1.32 fold enrichment (6-mer frequency, TF over GST control) in [12]. Moreover, the binding signal in experiment [13] was 1.32 fold enrichment (6-mer frequency, TF over GST control); in [14], 1.25 fold enrichment (6-mer frequency, TF over GST control); in experiment [15] it was 1.42 fold enrichment (6-mer frequency, TF over GST control); in experiment [16] it was 1.27 fold enrichment (6-mer frequency, TF over GST control); in [17], 1.24 fold enrichment (6-mer frequency, TF over GST control); in experiment [18], 1.2 fold enrichment (6-mer frequency, TF over GST control).
